Holding throughout (conditions): mRNA level, 48 h; actives raise or lower the signal
Read-out in assay [1]: Caspase-3 (Homo sapiens) (UniProt P42574)
Nature of the assay: LTEA_HepaRG_CASP3: Life Technologies and Expression Analysis (LTEA) Assay for cysteine-aspartic acid protease (CASP3) using HepaRG (AID 2283477). The method, boiled down: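 HepaRG, 48 h exposure, 8 conc. (top 100 uM, half-log steps, duplicate), 0.5% DMSO vehicle; qRT-PCR of CASP3 transcript, housekeeping-normalised (ACTB/GAPDH/POLR2A); bidirectional curve fit vs DMSO baseline.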

Read-out in assay [2]: Cytochrome P450 (CYP1A2), CYP1A2 (gene 1544)
Nature of the assay: LTEA_HepaRG_CYP1A2: Life Technologies and Expression Analysis (LTEA) Assay for Cytochrome P450 (CYP1A2) using HepaRG (AID 2283479). In a few lines:
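HepaRG, 48 h exposure, top 100 uM, half-log 8-pt, 0.5% DMSO vehicle, duplicates. Readout: TaqMan qRT-PCR of CYP1A2 mRNA, housekeeping-normalized (ACTB/GAPDH/POLR2A). Gain/loss fit relative to DMSO baseline.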

Read-out in assay [3]: cysteine-aspartic acid protease (CASP8), CASP8 (gene 841)
The assay can be described thus: LTEA_HepaRG_CASP8: Life Technologies and Expression Analysis (LTEA) Assay for cysteine-aspartic acid protease (CASP8) using HepaRG (AID 2283480). The method, boiled down:
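Differentiated human HepaRG cells, plated 48 h then switched to serum-free induction medium, were exposed in duplicate for 48 h to 8 half-log concentrations up to 100 uM in 0.5% DMSO. CASP8 mRNA was quantified by qRT-PCR, normalized to ACTB/GAPDH/POLR2A.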

Read-out in assay [4]: Cytochrome P450 2C19 (Homo sapiens) (UniProt P33261)
The assay can be described thus: LTEA_HepaRG_CYP2C19: Life Technologies and Expression Analysis (LTEA) Assay for CYP2C19 using HepaRG (AID 2283482). In a few lines:
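HepaRG, 48 h chemical exposure, 8-pt half-log series from 100 uM in 0.5% DMSO, duplicates. Readout: CYP2C19 mRNA by TaqMan qRT-PCR, housekeeping-normalized. Bidirectional fit vs DMSO baseline; phenobarbital 1mM as induction control.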

Read-out in assay [5]: CYP2C8 (gene 1558)
Nature of the assay: LTEA_HepaRG_CYP2C8: Life Technologies and Expression Analysis (LTEA) Assay for CYP2C8 using HepaRG (AID 2283483). In a few lines:
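Differentiated human HepaRG cells were exposed for 48 h in serum-free induction medium to eight half-log concentrations up to 100 uM in 0.5% DMSO, in duplicate. CYP2C8 mRNA was measured by TaqMan qRT-PCR, normalized to ACTB, GAPDH and POLR2A, and fitted bidirectionally against DMSO.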

Read-out in assay [6]: CYP2C9 (gene 1559)
The assay can be described thus: LTEA_HepaRG_CYP2C9: Life Technologies and Expression Analysis (LTEA) Assay for CYP2C9 using HepaRG (AID 2283484). The method, boiled down: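 Differentiated human HepaRG cells were exposed 48 h in serum-free induction medium to eight half-log concentrations up to 100 uM in 0.5% DMSO. CYP2C9 mRNA was measured by qRT-PCR, normalized to ACTB, GAPDH and POLR2A, and fitted bidirectionally against DMSO.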

Read-out in assay [7]: CYP2E1 (gene 1571)
Nature of the assay: LTEA_HepaRG_CYP2E1: Life Technologies and Expression Analysis (LTEA) Assay for CYP2E1 using HepaRG (AID 2283485). The method, boiled down: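 HepaRG cells in serum-free induction medium exposed 48 h to test chemicals, 8 half-log concentrations up to 100 uM in 0.5% DMSO, duplicate. CYP2E1 mRNA by qRT-PCR, normalized to ACTB, GAPDH, POLR2A; bidirectional fit versus DMSO.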

Read-out in assay [8]: CYP4A11 (gene 1579)
Nature of the assay: LTEA_HepaRG_CYP4A11: Life Technologies and Expression Analysis (LTEA) Assay for CYP4A11 using HepaRG (AID 2283486). The method, boiled down:
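CYP4A11 transcript levels were quantified by TaqMan qRT-PCR after HepaRG human liver cells were treated for 48 hours with test chemicals (top 100 uM, half-log dilutions, 0.5% DMSO). Gain or loss of signal was fitted relative to DMSO.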

Read-out in assay [9]: DNA damage-inducible transcript 3 (DDIT3), DDIT3 (gene 1649)
The assay can be described thus: LTEA_HepaRG_DDIT3: Life Technologies and Expression Analysis (LTEA) Assay for DNA damage-inducible transcript 3 (DDIT3) using HepaRG (AID 2283488). In a few lines: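 Differentiated human HepaRG cells in serum-free induction medium were exposed in duplicate for 48 h to 8 concentrations (top 100 uM, half-log steps, 0.5% DMSO). DDIT3 mRNA measured by TaqMan qRT-PCR, normalized to ACTB/GAPDH/POLR2A; bidirectional fit versus DMSO.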

Read-out in assay [10]: Pro-epidermal growth factor (Homo sapiens) (UniProt P01133)
The assay can be described thus: LTEA_HepaRG_EGF: Life Technologies and Expression Analysis (LTEA) Assay for Epidermal growth factor (EGF) using HepaRG (AID 2283489). The method, boiled down: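 qRT-PCR readout of EGF transcript after 48 h chemical exposure of HepaRG cells; eight concentrations from 100 uM down in half-log steps, duplicate wells, 0.5% DMSO vehicle. Bidirectional curve fitting against DMSO baseline.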

Read-out in assay [11]: Early growth response protein 1 (EGR1) transcription factor, EGR1 (gene 1958)
Nature of the assay: LTEA_HepaRG_EGR1: Life Technologies and Expression Analysis (LTEA) Assay for Early growth response protein 1 (EGR1) transcription factor using HepaRG (AID 2283490). The method, boiled down: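 Differentiated human HepaRG cells in serum-free induction medium were exposed in duplicate for 48 h to eight concentrations (top 100 uM, half-log steps) in 0.5% DMSO. EGR1 mRNA was quantified by qRT-PCR, normalized to ACTB, GAPDH and POLR2A, and fitted bidirectionally versus DMSO.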

Read-out in assay [12]: Ezrin (EZR), EZR (gene 7430)
The assay can be described thus: LTEA_HepaRG_EZR: Life Technologies and Expression Analysis (LTEA) Assay for Ezrin (EZR) using HepaRG (AID 2283491). In a few lines: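 HepaRG, 48 h chemical exposure, 8-pt half-log series from 100 uM, 0.5% DMSO vehicle, duplicates. Read-out: EZR mRNA by TaqMan qRT-PCR (Fluidigm array), housekeeping-normalized; bidirectional curve fit vs DMSO baseline.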

Read-out in assay [13]: Cytochrome P450 3A7 (Homo sapiens) (UniProt P24462)
The assay can be described thus: LTEA_HepaRG_CYP3A7: Life Technologies and Expression Analysis (LTEA) Assay for CYP3A7 using HepaRG (AID 2283492). The method, boiled down: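 CYP3A7 transcript levels were read by TaqMan qRT-PCR on Fluidigm arrays after 48 h chemical exposure of human HepaRG cells, with housekeeping-gene normalisation. Eight half-log concentrations up to 100 uM in 0.5% DMSO were tested in duplicate.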

Read-out in assay [14]: CYP3A5 (gene 1577)
The assay can be described thus: LTEA_HepaRG_CYP3A5: Life Technologies and Expression Analysis (LTEA) Assay for CYP3A5 using HepaRG (AID 2283493). The method, boiled down: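 Differentiated HepaRG cells in serum-free induction medium were dosed 48 h with test chemicals (8-point half-log series, top 100 uM, 0.5% DMSO, duplicate). CYP3A5 mRNA measured by qRT-PCR, normalized to ACTB, GAPDH, POLR2A; bidirectional fit versus DMSO.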

Read-out in assay [15]: Fatty Acid-Binding Protein 1 (FABP1), FABP1 (gene 2168)
The assay can be described thus: LTEA_HepaRG_FABP1: Life Technologies and Expression Analysis (LTEA) Assay for Fatty Acid-Binding Protein 1 (FABP1) using HepaRG (AID 2283494). The method, boiled down: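 Differentiated human HepaRG cells were exposed in duplicate for 48 h in serum-free induction medium to 8-point half-log concentration series topping at 100 uM in 0.5% DMSO. FABP1 mRNA measured by TaqMan qRT-PCR, normalized to ACTB/GAPDH/POLR2A; bidirectional fit versus DMSO.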

Read-out in assay [16]: Cytochrome P450 4A22 (Homo sapiens) (UniProt Q5TCH4)
The assay can be described thus: LTEA_HepaRG_CYP4A22: Life Technologies and Expression Analysis (LTEA) Assay for Cytochrome P450 4A22 (CYP4A22) using HepaRG (AID 2283495). In a few lines: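 HepaRG, 48 h post-plating -> serum-free induction medium; dosed 48 h, duplicate, 8 conc. (100 uM top, half-log), 0.5% DMSO. Readout: CYP4A22 mRNA by qRT-PCR, ACTB/GAPDH/POLR2A normalization; gain/loss fit relative to DMSO.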

Read-out in assay [17]: Cytochrome P450 7A1 (Homo sapiens) (UniProt P22680)
The assay can be described thus: LTEA_HepaRG_CYP7A1: Life Technologies and Expression Analysis (LTEA) Assay for Cytochrome P450 7A1 (CYP7A1) using HepaRG (AID 2283496). The method, boiled down:
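Gene expression endpoint in human HepaRG liver cells treated for 48 h with test chemicals (up to 100 uM, 0.5% DMSO). Values come from bidirectional concentration-response fitting versus DMSO.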

Read-out in assay [18]: Cytochrome P450 (CYP2B6), CYP2B6 (gene 1555)
Nature of the assay: LTEA_HepaRG_CYP2B6: Life Technologies and Expression Analysis (LTEA) Assay for Cytochrome P450 (CYP2B6) using HepaRG (AID 2283481). In a few lines: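 Read-out is CYP2B6 mRNA by TaqMan qRT-PCR, normalized to three housekeeping genes and fitted bidirectionally against 0.5% DMSO baseline. Human HepaRG cells received test chemicals for 48 h, top concentration 100 uM, half-log dilutions.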

Read-out in assay [19]: Cytochrome P450 3A4 (Homo sapiens) (UniProt P08684)
The assay can be described thus: LTEA_HepaRG_CYP3A4: Life Technologies and Expression Analysis (LTEA) Assay for CYP3A4 using HepaRG (AID 2283487). The method, boiled down: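 CYP3A4 transcript measured by TaqMan qRT-PCR and normalized to three housekeeping genes after 48 h chemical exposure of human HepaRG cells. Top concentration 100 uM, half-log steps, 0.5% DMSO vehicle; gain or loss fitted against DMSO baseline.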

Experimental findings from PubChem BioAssay (EPA / NIEHS) are described below.

SMILES strings stand for the structures. Active and inactive are the calls of the source. The calls were made as follows: active = hit-call score of the fitted dose curve at least 0.9, where 1 is the maximum; inactive = score below 0.9.

Sequence of Caspase-3 (Homo sapiens) (P42574 whole entry, looked up): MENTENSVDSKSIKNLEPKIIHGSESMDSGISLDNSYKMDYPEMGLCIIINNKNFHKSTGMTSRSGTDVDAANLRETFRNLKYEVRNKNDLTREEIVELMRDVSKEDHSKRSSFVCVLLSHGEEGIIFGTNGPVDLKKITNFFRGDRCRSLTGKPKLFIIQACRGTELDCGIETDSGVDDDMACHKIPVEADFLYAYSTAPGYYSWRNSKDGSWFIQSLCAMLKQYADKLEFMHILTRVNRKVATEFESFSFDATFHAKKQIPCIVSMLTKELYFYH
Sequence of Cytochrome P450 3A7 (Homo sapiens) (P24462 whole entry, looked up): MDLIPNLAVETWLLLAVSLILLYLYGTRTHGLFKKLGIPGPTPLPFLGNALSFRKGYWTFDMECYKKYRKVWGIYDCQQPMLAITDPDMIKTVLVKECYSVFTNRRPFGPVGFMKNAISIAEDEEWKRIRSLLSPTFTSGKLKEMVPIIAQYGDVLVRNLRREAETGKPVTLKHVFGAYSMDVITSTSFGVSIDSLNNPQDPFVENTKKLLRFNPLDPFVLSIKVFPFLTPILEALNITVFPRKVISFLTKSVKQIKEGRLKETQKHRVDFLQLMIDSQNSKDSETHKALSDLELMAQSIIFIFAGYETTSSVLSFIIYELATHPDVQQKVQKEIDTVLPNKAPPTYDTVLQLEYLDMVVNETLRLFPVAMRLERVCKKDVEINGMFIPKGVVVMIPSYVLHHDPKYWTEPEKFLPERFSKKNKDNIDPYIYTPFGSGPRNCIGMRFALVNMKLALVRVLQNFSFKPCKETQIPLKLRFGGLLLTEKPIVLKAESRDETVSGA
Sequence of Cytochrome P450 2C19 (Homo sapiens) (P33261 whole entry, looked up): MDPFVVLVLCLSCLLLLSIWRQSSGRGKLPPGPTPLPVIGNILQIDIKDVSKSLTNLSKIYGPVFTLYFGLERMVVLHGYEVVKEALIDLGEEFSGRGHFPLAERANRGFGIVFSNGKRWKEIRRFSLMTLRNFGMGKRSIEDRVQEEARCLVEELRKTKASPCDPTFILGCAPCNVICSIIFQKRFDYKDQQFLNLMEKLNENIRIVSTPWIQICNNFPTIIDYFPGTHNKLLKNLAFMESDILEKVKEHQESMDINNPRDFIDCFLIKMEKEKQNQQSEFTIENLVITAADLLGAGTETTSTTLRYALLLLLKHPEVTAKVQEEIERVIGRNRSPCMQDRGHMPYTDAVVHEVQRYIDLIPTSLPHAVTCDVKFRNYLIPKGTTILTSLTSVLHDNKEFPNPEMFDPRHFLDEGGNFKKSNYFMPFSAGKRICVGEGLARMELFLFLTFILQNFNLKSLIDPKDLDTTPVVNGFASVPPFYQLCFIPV
Sequence of Cytochrome P450 3A4 (Homo sapiens) (P08684 whole entry, looked up): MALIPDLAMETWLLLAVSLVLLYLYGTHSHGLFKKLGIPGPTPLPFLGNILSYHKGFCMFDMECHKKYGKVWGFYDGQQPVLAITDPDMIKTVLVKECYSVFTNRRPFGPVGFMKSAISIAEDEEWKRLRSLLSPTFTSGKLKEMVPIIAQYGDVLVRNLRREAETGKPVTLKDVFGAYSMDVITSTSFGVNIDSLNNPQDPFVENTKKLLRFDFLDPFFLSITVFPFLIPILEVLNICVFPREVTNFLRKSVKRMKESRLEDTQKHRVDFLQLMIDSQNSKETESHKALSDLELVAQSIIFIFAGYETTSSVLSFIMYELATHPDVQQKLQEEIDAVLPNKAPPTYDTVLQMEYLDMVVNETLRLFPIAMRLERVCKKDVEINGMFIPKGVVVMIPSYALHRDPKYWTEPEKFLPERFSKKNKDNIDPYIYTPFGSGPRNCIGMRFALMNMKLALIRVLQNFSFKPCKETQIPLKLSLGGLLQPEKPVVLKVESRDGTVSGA

For the molecule `O=C(O)Cc1ccccc1Nc1c(Cl)cccc1Cl`, the call in [1], in assay [3], in assay [5], in assay [6], in assay [8] and in assay [9] was inactive. Moreover, the molecule was called inactive in [10], in assay [11], in assay [12], in assay [13], in [14] and in assay [15]. Besides, the AC50 is 2.69 µM (active) in assay [2]; 5.86 µM (active) in [4]; 11.8 µM (active) in assay [7]; 9.92 µM (active) in assay [16]; 1.24 µM (active) in [17].

In the case of `CNCc1cc(F)ccc1Oc1ccc(Cl)c(Cl)c1`, the call in [1], in [2], in assay [3], in assay [18], in assay [5] and in [12] was inactive. Further, the call in assay [14] was inactive. Also, the half-maximal activity concentration (AC50) is 94 µM (active) in assay [4]; 92.6 µM (active) in assay [6]; 73.8 µM (active) in [7]; 75.5 µM (active) in assay [8]; 77 µM (active) in assay [9]; 79.4 µM (active) in [10]. In addition, the AC50 in [11] is 83 µM (active); in assay [13] it was 77.5 µM (active); in [15], 84 µM (active); in [16], 74.9 µM (active); in [17], 85.1 µM (active).

Regarding `COc1cc(-c2nc(NC(=O)c3cc4cc(C)cc(C)c4n3CC(=O)O)sc2CCC2CCCCC2)c(OC)cc1Cl`, the AC50 in assay [1] is 11 µM (active); in assay [2], 4.88 µM (active); in [3], 11 µM (active); in assay [18], 5.76 µM (active); in assay [4], 7.57 µM (active); in assay [5], 6.7 µM (active). Moreover, the AC50 was 6.47 µM (active) in assay [6]; 7.86 µM (active) in [7]; 8.34 µM (active) in assay [8]; 7.45 µM (active) in [19]; 10.9 µM (active) in assay [9]; 29.1 µM (active) in [10]. The AC50 is 42.2 µM (active) in assay [11]; 7.24 µM (active) in assay [13]; 9.6 µM (active) in [14]; 4.12 µM (active) in assay [15]; 6.57 µM (active) in assay [16]; 4.44 µM (active) in assay [17].

Regarding `CC(=O)OC/C=C(\C)CCC=C(C)C`, the molecule was called inactive in [1], in assay [2], in assay [3], in [18], in [4] and in assay [5]. The molecule was called inactive in assay [6], in assay [7], in [8], in [19], in [9] and in assay [10]. Moreover, the molecule was called inactive in assay [11], in [13], in [14], in [15], in [16] and in assay [17].

As usually defined, the AC50 is the concentration at which the activity in the assay is half-maximal.
